Out of some 310,000 compounds screened, about 14,000 (4.5%) showed an effect of 50% or more. Effects have a minus sign here. Only a selection was taken, and strong results are over-represented in it overall.
molecular target: human ether-à-go-go-related gene (hERG) potassium channel (human, UniProt Q12809); assay: primary screen, population patch clamp on CHO cells stably expressing hERG; higher = less effect of the substance
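Also: peak tail current of the secondary pulse compared with the same well before compound.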

Sequence of human ether-à-go-go-related gene (hERG) potassium channel (Q12809 whole entry, looked up): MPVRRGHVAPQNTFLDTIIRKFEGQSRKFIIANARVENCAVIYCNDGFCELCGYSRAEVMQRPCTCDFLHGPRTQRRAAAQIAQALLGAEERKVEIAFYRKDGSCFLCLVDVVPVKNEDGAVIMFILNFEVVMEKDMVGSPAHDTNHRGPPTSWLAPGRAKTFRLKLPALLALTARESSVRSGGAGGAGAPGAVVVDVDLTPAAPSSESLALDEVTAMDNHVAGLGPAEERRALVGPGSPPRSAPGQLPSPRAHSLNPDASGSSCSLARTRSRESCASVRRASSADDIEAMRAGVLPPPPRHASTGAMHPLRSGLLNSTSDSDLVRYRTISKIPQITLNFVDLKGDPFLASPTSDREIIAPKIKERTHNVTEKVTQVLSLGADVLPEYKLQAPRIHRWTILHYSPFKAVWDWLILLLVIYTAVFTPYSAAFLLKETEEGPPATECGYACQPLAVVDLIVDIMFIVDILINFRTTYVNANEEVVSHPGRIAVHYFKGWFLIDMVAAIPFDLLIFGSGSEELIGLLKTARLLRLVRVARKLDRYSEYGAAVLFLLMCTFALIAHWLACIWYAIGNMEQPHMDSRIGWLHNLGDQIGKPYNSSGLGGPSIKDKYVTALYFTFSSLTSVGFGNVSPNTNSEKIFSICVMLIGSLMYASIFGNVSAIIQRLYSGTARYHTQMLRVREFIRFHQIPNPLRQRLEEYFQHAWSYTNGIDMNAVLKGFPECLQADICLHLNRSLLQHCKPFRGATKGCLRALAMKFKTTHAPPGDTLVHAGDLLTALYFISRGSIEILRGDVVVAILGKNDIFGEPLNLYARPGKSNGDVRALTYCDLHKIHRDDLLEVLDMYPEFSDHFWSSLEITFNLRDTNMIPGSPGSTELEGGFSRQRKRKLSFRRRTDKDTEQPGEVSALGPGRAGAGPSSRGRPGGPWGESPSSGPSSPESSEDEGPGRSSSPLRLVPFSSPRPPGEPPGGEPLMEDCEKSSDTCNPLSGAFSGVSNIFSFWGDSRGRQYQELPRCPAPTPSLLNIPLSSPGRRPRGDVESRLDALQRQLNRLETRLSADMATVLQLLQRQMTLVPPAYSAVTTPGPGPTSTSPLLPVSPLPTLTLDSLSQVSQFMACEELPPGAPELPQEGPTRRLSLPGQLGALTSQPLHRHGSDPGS

SMILES	hERG current change (%, negative = inhibition) at 10uM [%]
COc1cccc(N2C(=O)C3CCCN3C2c2ccc(Cl)cc2)c1 (stereo not shown)	-1.05
O=C1Nc2ccc(Br)cc2C1(O)Cc1ccncc1 (stereo not shown)	-2.45
Cc1ccc(NC(=O)COc2ccccc2C(=O)NCc2ccccc2)cc1	-31.1
COc1ccccc1NC(=O)CN1CCN(Cc2ccccc2)CC1	-67.6
O=C(NC1CC1)c1cccc(Br)c1	0.381
CC(C(N)=O)N1CC(c2ccccc2)CC1=O (stereo not shown)	-4.86
Cl.N=c1n(Cc2ccc(Cl)cc2)c2ccccc2n1CC(O)c1ccco1 (stereo not shown)	-64.1
N#C/C(=C\c1cccnc1)C(=O)Nc1ccccc1	4.04
O=C1C(=O)N(CCN2CCOCC2)C(c2ccccc2F)/C1=C(\O)c1ccc(S(=O)(=O)N2CCOCC2)cc1 (stereo not shown)	11.5
COc1ccc(-c2nnc(CSc3nc4ccccc4c(=O)n3C)o2)cc1OC	-4.89
Cc1ccc(C(C(=O)NCc2ccc(F)cc2)N(C(=O)c2csnn2)C2CC2)cc1 (stereo not shown)	-19.3
Cc1ccc(CNC(=O)C2CCCN(Cc3cnn(-c4ccccc4)c3-n3cccc3)C2)cc1 (stereo not shown)	-65.3
CN1CCN(Cc2nc3ccccc3c(=O)[nH]2)CC1	6.57
O=C(c1ccc(CSCc2ccccc2F)o1)N1CCN(c2ccc(N3CCOCC3)nn2)CC1	-66.7
Cc1ccc(-n2nc3c(N4CCC(C(=O)N5CCC(C(N)=O)CC5)CC4)nnc(C)c3c2C)cc1	12
COc1cc(CNCCCN2CCOCC2)ccc1OCC(=O)Nc1cccc(C(F)(F)F)c1.Cl	-56.6
COc1cccc(N(CC(=O)NCc2ccccc2)C(=O)CCC(=O)Nc2nccs2)c1	10.8
Cc1ccccc1Nc1cc(C(=O)NCc2ccco2)c2ccccc2n1	20.3
COc1ccc(-n2c(SCc3ccc([N+](=O)[O-])cc3)nnc2-c2ccccc2)cc1	-24.4
CCOC(=O)N1CCC(NC(=O)CSCc2nc(-c3cccc(OC)c3)oc2C)CC1	-17.6
Cc1cc(C(=O)CSc2nc(N)cc(N)n2)c(C)n1-c1cccc(C(F)(F)F)c1	-64.4
CCOc1cccc2cc(C(=O)N3CCc4ccccc43)c(=O)oc12	-2.43
CC(C)COc1ccc(Br)cc1CNC(C)(C)C.Cl	-41.8
Cc1cccc(-c2ccc3ncnc(NCc4cccs4)c3c2)c1	-8.55
O=C(NCC(O)c1ccc([N+](=O)[O-])cc1)C(c1ccccc1)c1ccccc1 (stereo not shown)	-46.2
O=[N+]([O-])c1cc(C(F)(F)F)ccc1NCCOc1ccccc1	-3.64
O=C(c1ccc(Br)cc1)N1CCC(C(=O)N2CCN(Cc3ccccc3)CC2)CC1	-60.1
CCc1ccc(NC(=O)COn2nnc3ccc(S(=O)(=O)N(C)C)cc32)cc1	-29.1

SMILES	hERG current change (%, negative = inhibition) at 10uM [%]
Cc1ccc(CNC(=O)CNS(=O)(=O)c2ccc(Br)s2)cc1	-0.279
CCOC(=O)c1ccc(-[n+]2c(-c3ccccc3)cc(-c3ccccc3)cc2-c2ccccc2)cc1.[O-][Cl+3]([O-])([O-])[O-]	-77.9
O=C(NCc1cccnc1)c1cccc2c1C(=O)N(C1CCCCC1)C2	-15.3
O=C(CSc1nnc(CNc2ccc(F)cc2)o1)N1c2ccccc2Sc2ccccc21	11
COc1ccc2nc(Nc3nc(CSc4nnnn4-c4ccccc4)cc(=O)[nH]3)nc(C)c2c1	-42.1
COc1ccc(CCn2c(SCCN3CCCCC3)nc3ccccc3c2=O)cc1OC	-53.3
CCOc1ccc(C(=O)NCC(=O)NCC(c2cccs2)N2CCOCC2)cc1 (stereo not shown)	4.69
Cc1oc(-c2cccc3ccccc23)nc1CN1CCN(c2ncnc3ccccc23)CC1	-11.9
COc1ccc2c(c1)CCc1sc(NC(=O)c3ccc(C)cc3)nc1-2	10.9
COc1ccc(CN2CCC(C(=O)NCCc3ccc(OC)c(OC)c3)CC2)c(OC)c1	-29.9
CC[C@@]1(O)C(=O)OCc2c1cc1n(c2=O)Cc2cc3c(CN(C)C)c(O)ccc3nc2-1.Cl	13.6
O=C(c1ccco1)N1CCC(c2nc3ccccc3[nH]2)CC1	-5.9
CC(C)NCc1nnc(-c2ccc(Cl)cc2)o1	15.9
O=C(c1cccc(Br)c1)N1CCN(c2ccccn2)CC1	-4.19
CCN(CC)S(=O)(=O)c1ccc(N(C)C)c(NC(=O)CSCc2c(C)noc2C)c1	-60.4
CC1(C)CC(=O)C2=C(C1)OC1=C(C(=O)CC(C)(C)C1)C2c1ccc(O)c([N+](=O)[O-])c1	14
O=c1c(Cc2c(F)cccc2Cl)c(O)ccn1Cc1ccc(F)cc1	-0.211
Cc1cc(NC(=O)Cn2cnc3c(nnn3-c3cccc(F)c3)c2=O)no1	5.01
CC(C)(C)SCCNC(=O)c1ccc(Cl)c(S(=O)(=O)N2CCOCC2)c1	-6.74
Cl.O=C(NCCN1CCOCC1)c1ccc(Cl)c(S(=O)(=O)N2CCCCCC2)c1	-40.1
COc1ccc(C(=O)C2CCCN(C(=O)Cc3c(C)noc3C)C2)cc1OC (stereo not shown)	-3.81
CCOC(=O)c1c(CN2CCOCC2)oc2ccc(OC(C)=O)cc12	13.9
Cc1cc(OCC(=O)N2CCC(C(N)=O)CC2)c2c(C)cc(=O)oc2c1	15.6
CN(C)S(=O)(=O)c1ccc(Cl)c(NC(=O)CSc2nc3ccccc3c(=O)n2CCCN2CCOCC2)c1	-73.9
CC/C(=N\NC(=O)c1c[nH]c2ccccc12)c1cccs1	10.9
CCOC(=O)C1CCN(CC(O)COCc2cccs2)CC1 (stereo not shown)	-38
CCSc1nsc(SCC)c1C(N)=O	7.66

Reference: PMC4336329 (PLoS ONE, 2015)
